Target: PAI-1 wild type, active (human, UniProt P05121 24-402)
Assay: branched SELEX with high-throughput sequencing; PAI-1 immobilised on polyclonal anti-PAI-1 antibody; HBS (10 mM HEPES pH 7.4, 140 mM NaCl), 2 mM MgCl2, 2 mM CaCl2, 0.1% BSA; RNA pool 100 nM; PAI-1 captured on antibody-coated wells; 45 min; binding temperature not stated (PAI-1 capture at room temperature); high values mean tight binding;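 further: Pool frequency after one selection round with this target divided by frequency before selection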
Conditions: protein: recombinant; tags: N-terminal His6; structured_RNA; 2'-F pyrimidines

Chain of PAI-1 wild type, active (P05121 24-402): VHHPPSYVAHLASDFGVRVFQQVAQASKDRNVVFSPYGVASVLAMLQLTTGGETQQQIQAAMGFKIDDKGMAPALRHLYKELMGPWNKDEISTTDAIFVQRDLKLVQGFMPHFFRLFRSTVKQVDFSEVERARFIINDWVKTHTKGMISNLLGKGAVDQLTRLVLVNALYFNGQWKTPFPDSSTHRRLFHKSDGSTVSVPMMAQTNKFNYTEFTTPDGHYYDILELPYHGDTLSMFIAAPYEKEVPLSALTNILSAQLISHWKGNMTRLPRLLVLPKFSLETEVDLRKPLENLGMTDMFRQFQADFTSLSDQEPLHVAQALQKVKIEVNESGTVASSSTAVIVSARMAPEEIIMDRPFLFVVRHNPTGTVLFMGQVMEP

In order of rising binding signal:
1. GGGGCCACCAACGACAUUGACCCGGUCACUUAUGUGGCCGAUAUCGUAGAUGCGUUGAUAUAAAUAGUGCCCAUGGAUC  0.2 enrichment factor
2. GGGGCCACCAACGACAUUGGUAAUGGUGUGAAUUAACCUUAAGCCUAUUGGUUGUUGAUAUAAAUAGUGCCCAUGGAUC  0.22 enrichment factor
3. GGGGCCACCAACGACAUUGCGCUACGAUCAAAACACGUAGUAGUGCAACGAAUGUUGAUAUAAAUAGUGCCCAUGGAUC  0.29 enrichment factor
4. GGGGCCACCAACGACAUUAUGCCGUAGGCGCUAGAUGUGCCGAUCAUAAUGCAGUUGAUAUAAAUAGUGCCCAUGGAUC  0.5 enrichment factor
5. GGGGCCACCAACGACAUUUCGACUUGUAGACGAUAUUCGUCGACUCGAAGAGCGUUGAUAUAAAUAGUGCCCAUGGAUC  0.51 enrichment factor
6. GGGGCCACCAACGACAUUCUGGCCGUAGGACAAUAGUCCGAUCCAGAUAUAGAGUUGAUAUAAAUAGUGCCCAUGGAUC  0.54 enrichment factor
7. GGGGCCACCAACGACAUUUUACUGUAGAGAAGAAUUACUUCUCGACCAAAUGUGGUUGAUAUAAAUAGUGCCCAUGGAUC  0.55 enrichment factor
8. GGGGCCACCAACGACAUUGACCCAUCUCGCGUUUCCGGGAUGACUAGUAGAAUGUUGAUAUAAAUAGUGCCCAUGGAUC  0.56 enrichment factor
9. GGGGCCACCAACGACAUUGUAGACUUGUCAACGGUCGACUGUCGAUACAUGUGUUGAUAUAAAUAGUGCCCAUGGAUC  0.56 enrichment factor
10. GGGGCCACCAACGACAUUGACCAUGUAGGACUUAAAGUCUGACCACAAUGUGUGUUGAUAUAAAUAGUGCCCAUGGAUC  0.6 enrichment factor
11. GGGGCCACCAACGACAUUACGUAGCUGGGUUUCACCAGCGAUUAGUUGUUGAUAUAAAUAGUGCCCAUGGAUC  0.7 enrichment factor
12. GGGGCCACCAACGACAUUCACCACGUAGUGAAACUUUCACGACUAGAAUGUAAGUUGAUAUAAAUAGUGCCCAUGGAUC  0.74 enrichment factor
13. GGGGCCACCAACGACAUUCUACGUCGUAGUCGCUUAGCGAUGACCGUUAGAUGUUGAUAUAAAUAGUGCCCAUGGAUC  0.74 enrichment factor
14. GGGGCCACCAACGACAUUGAUCACUAAGGUUAGACCGGAGUGCCGUAGAAUGCGUUGAUAUAAAUAGUGCCCAUGGAUC  0.88 enrichment factor
15. GGGGCCACCAACGACAUUCUAGUCUGGUAGCAAUACCUAAGUUCGUCUAGAAAGUUGAUAUAAAUAGUGCCCAUGGAUC  0.89 enrichment factor
16. GGGGCCACCAACGACAUUACGUAGCAUGAUGAGUUUCUCGUCGGCGAUCAGUUGUUGAUAUAAAUAGUGCCCAUGGAUC  0.98 enrichment factor
17. GGGGCCACCAACGACAUUUGCGUAAGCAUCCUUCGAUGUACCACAUCGAGAUCGUUGAUAUAAAUAGUGCCCAUGGAUC  1.04 enrichment factor
18. GGGGCCACCAACGACAUUCCGCUCAUGAUCUGUUAUCAUGAGUGCGUAGUACCGUUGAUAUAAAUAGUGCCCAUGGAUC  1.08 enrichment factor
19. GGGGCCACCAACGACAUUUCCGUGAGGAUCUAUGUUGUGGAAAACAACAGUUCGUUGAUAUAAAUAGUGCCCAUGGAUC  1.09 enrichment factor
20. GGGGCCACCAACGACAUUACCAUGUAGGCGUAAUUUCACGCUGACCAAGUGUUGUUGAUAUAAAUAGUGCCCAUGGAUC  1.19 enrichment factor
21. GGGGCCACCAACGACAUUCCGUCCGUGUUCAGUUAACACGCAUGUGUUUUGUGGUUGAUAUAAAUAGUGCCCAUGGAUC  1.36 enrichment factor
22. GGGGCCACCAACGACAUUCAGGCCGUAGGAUGUUAUAUCCGAUCCUGAUCUUCGUUGAUAUAAAUAGUGCCCAUGGAUC  1.4 enrichment factor
23. GGGGCCACCAACGACAUUCUGGGCCGUAGGCGAUAUUAGCCGAUCCCAGAAGAGUUGAUAUAAAUAGUGCCCAUGGAUC  1.43 enrichment factor
24. GGGGCCACCAACGACAUUUCGCAGCUUCGUAGUACAGGCGCAAGUUGACACAUGUUGAUAUAAAUAGUGCCCAUGGAUC  1.47 enrichment factor
25. GGGGCCACCAACGACAUUACGUAGUUUGAGAUAGUUAACUCGAACGAUUAGUUGUUGAUAUAAAUAGUGCCCAUGGAUC  1.57 enrichment factor
26. GGGGCCACCAACGACAUUGAACUUGUAGUACCUGUAUUGGGUAUGACCUCAGUGUUGAUAUAAAUAGUGCCCAUGGAUC  1.61 enrichment factor
27. GGGGCCACCAACGACAUUGCAUCGUAGGCAUAUAGCUGACUGCAAUUUAGGACGUUGAUAUAAAUAGUGCCCAUGGAUC  2 enrichment factor
28. GGGGCCACCAACGACAUUGUCGUAGGCGUCAUAUUAUACUUACGCUGACCAAUGUUGAUAUAAAUAGUGCCCAUGGAUC  2.09 enrichment factor
29. GGGGCCACCAACGACAUUGCCGUAGGUGCGGGAACACUUCACCGAUCGAUGUUGUUGAUAUAAAUAGUGCCCAUGGAUC  2.29 enrichment factor
30. GGGGCCACCAACGACAUUGCCGUAGGCGAUAAUACAUCGCUGAUCAUUUGUACGUUGAUAUAAAUAGUGCCCAUGGAUC  2.34 enrichment factor
31. GGGGCCACCAACGACAUUGAGUCUCCUACACGCGUAGGUAAGUUCGUCUCAUUGUUGAUAUAAAUAGUGCCCAUGGAUC  3.79 enrichment factor
32. GGGGCCACCAACGACAUUAAGUUCGUCCUCUUCCAAGAGAAGGGGUCUAUGCCGUUGAUAUAAAUAGUGCCCAUGGAUC  5.35 enrichment factor
33. GGGGCCACCAACGACAUUCAACGUGCACUGUAGCUGUACAAAGCGACCAACGUUGAUAUAAAUAGUGCCCAUGGAUC  6.23 enrichment factor
34. GGGGCCACCAACGACAUUAAGUUCGUCCCGCAUGGUACGAUGCGGGUCUAUGCGUUGAUAUAAAUAGUGCCCAUGGAUC  6.47 enrichment factor
35. GGGGCCACCAACGACAUUGAGUCUAGACAAAAUUGUCUUAAGUUCGUCUUAAUGUUGAUAUAAAUAGUGCCCAUGGAUC  7.89 enrichment factor
36. GGGGCCACCAACGACAUUCUAAGUUCGUCCUACUUACUCUUGUAGGUCUGAAUGUUGAUAUAAAUAGUGCCCAUGGAUC  16.4 enrichment factor

From article PMC4666376, “Characterisation of aptamer–target interactions by branched selection and high-throughput sequencing of SELEX pools”
